Results: ChEMBL document CHEMBL1961873, “Compounds: GSK PKIS; Assays: Nanosyn kinase panel” (2012)
Values joined by “and” are separate entries in the source; they are usually repeats but may differ in a detail not shown here. Equal entries are not always repeated.

These compounds were tested against Dual specificity mitogen-activated protein kinase kinase 1 (Homo sapiens) (UniProt Q02750). Details: at 1 µM.
Chain of Dual specificity mitogen-activated protein kinase kinase 1 (Homo sapiens) (Q02750 whole entry): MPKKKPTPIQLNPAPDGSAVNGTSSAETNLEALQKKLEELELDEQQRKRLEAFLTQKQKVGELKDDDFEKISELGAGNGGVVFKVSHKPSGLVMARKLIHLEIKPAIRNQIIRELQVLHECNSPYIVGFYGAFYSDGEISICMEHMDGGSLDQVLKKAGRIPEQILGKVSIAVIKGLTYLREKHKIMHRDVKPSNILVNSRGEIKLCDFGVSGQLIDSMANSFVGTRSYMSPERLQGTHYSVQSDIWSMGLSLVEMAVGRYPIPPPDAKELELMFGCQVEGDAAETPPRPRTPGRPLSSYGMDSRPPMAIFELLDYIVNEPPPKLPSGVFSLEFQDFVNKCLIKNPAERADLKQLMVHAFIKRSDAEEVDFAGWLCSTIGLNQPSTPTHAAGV

| Structure (SMILES) | inhibition |
| --- | --- |
| CNC(=O)c1cncc(/C=C/c2ccccc2C)c1 | 5.22% |
| CC(C)c1ccc(-c2cc(-c3c[nH]nc3-c3ccccn3)ccn2)cc1 | 2.47% |
| Fc1cccc(COc2ccc(Nc3ncncc3C#Cc3ccccc3)cc2Cl)c1 | 4.44% |
| NS(=O)(=O)c1ccc(N/N=C2\C(=O)Nc3cccc(CCc4ccncc4)c32)cc1 | 3.3% |
| CCn1c(-c2nonc2N)nc2cncc(C(=O)NCCNC)c21 | 3.62% |
| CS(=O)(=O)CCNCc1ccc(-c2ccc3ncnc(Nc4ccc(OCc5cccc(C(F)(F)F)c5)cc4)c3c2)o1 | 5.38% |
| Cc1cc(O)cc(C)c1/C=C/c1cncc(C(=O)OC(C)(C)C)c1 | 3.99% |
| O=C(O[C@H]1CN[C@H](C#Cc2cc3ncnc(Nc4ccc(OCc5cccc(F)c5)c(Cl)c4)c3s2)C1)N1CCOCC1 | 5.74% |
| c1ccc(-c2n[nH]cc2-c2ccnc(-c3ccc(OCCn4ccnc4)cc3)c2)nc1 | 2.45% |
| c1cnn2ncc(-c3ccnc(NCCCN4CCOCC4)n3)c2c1 | 3.9% |
| O=C(O[C@H]1CN[C@H](C#Cc2cc3ncnc(Nc4ccc5c(ccn5Cc5cc(F)ccc5F)c4)c3s2)C1)N1CCOCC1 | 5.26% |
| O=C(O[C@H]1CN[C@H](C#Cc2cc3ncnc(Nc4ccc5c(cnn5Cc5ccccc5)c4)c3s2)C1)N1CCOCC1 | -0.55% |
| COc1ccc(Nc2ncc(-c3ccccc3)o2)cc1OC | 2.06% |
| CC1=C(C(=O)Nc2ccc3[nH]nc(C)c3c2)C(c2ccc(C(F)(F)F)cc2)CC(=O)N1 (configuration not stated) | 36.5% |
| Cn1c(-c2nonc2N)nc2cnccc21 | 4.45% |
| CCS(=O)(=O)c1ccc(OC)c(Nc2ncc(-c3cccc(F)c3)o2)c1 | 5% |

| Structure (SMILES) | inhibition |
| --- | --- |
| Cc1nnc(-c2cccc(-c3ccc(C(=O)NCC4CC4)cc3)c2)o1 | 4.7% |
| COc1cc2c(cc1Nc1nc(Nc3cccc(F)c3C(N)=O)c3cc[nH]c3n1)N(C(=O)CN1CCN(C(C)C)CC1)CC2 | 4.11% |
| COc1cc(N2CCN(C(C)C)CC2)ccc1Nc1nc(Nc2cccc(F)c2C(=O)O)c2cc[nH]c2n1 | 2.88% |
| NC(=O)c1ccc2c(-c3ccnc(NCCCO)n3)c(-c3ccc(F)cc3)nn2c1 | 13.2% |
| COc1ccccc1-c1cc(/C=C2\C(=O)Nc3ncc(Br)cc32)cc(Br)c1O | 5.7% |
| COC(=O)Nc1nc2ccc(Oc3ccc(NC(=O)Nc4cc(C(F)(F)F)ccc4F)cc3)cc2s1 | 1.52% |
| CN1CCC(C(=O)Nc2n[nH]c3nc(-c4ccc(O)cc4)c(Br)cc23)CC1 | 5.03% and 2.15% |
| CCOc1ccc2c(-c3ccnc(Nc4cc(OC)cc(C(F)(F)F)c4)n3)cnn2n1 | 0.8% |
| CC1=C(C(=O)Nc2ccc3[nH]ncc3c2)C(c2ccc(F)cc2)N=C(c2ccc(C(F)(F)F)nc2)N1 (configuration not stated) | 3.43% |
| Nc1ncnc2occ(-c3ccc(NC(=O)Nc4cc(C(F)(F)F)ccc4F)cc3)c12 | 2.3% and 0.44% |
| CCS(=O)(=O)c1ccc(OC)c(Nc2ncc(-c3cccc(C(C)=O)c3)o2)c1 | 2.6% |
| FC(F)(F)CNc1nccc(-c2cnn3ncccc23)n1 | 2.41% |
| CN(C)CCNC(=O)Nc1ccc(N(C)c2ccnc(Nc3ccc(CS(C)(=O)=O)cc3)n2)cc1 | 4.12% |
| Nc1nccc(-c2c(-c3ccc(F)cc3)ncn2C2CCNCC2)n1 | 1.41% and 5.84% |
| CN1CCC(n2cnc(-c3ccc(F)cc3)c2-c2ccnc(NCCO)n2)CC1 | 5.25% |

Each compound was assayed against Misshapen-like kinase 1 (Homo sapiens) (UniProt Q8N4C8). Details: at 0.1 µM.
Chain of Misshapen-like kinase 1 (Homo sapiens) (Q8N4C8 whole entry, looked up): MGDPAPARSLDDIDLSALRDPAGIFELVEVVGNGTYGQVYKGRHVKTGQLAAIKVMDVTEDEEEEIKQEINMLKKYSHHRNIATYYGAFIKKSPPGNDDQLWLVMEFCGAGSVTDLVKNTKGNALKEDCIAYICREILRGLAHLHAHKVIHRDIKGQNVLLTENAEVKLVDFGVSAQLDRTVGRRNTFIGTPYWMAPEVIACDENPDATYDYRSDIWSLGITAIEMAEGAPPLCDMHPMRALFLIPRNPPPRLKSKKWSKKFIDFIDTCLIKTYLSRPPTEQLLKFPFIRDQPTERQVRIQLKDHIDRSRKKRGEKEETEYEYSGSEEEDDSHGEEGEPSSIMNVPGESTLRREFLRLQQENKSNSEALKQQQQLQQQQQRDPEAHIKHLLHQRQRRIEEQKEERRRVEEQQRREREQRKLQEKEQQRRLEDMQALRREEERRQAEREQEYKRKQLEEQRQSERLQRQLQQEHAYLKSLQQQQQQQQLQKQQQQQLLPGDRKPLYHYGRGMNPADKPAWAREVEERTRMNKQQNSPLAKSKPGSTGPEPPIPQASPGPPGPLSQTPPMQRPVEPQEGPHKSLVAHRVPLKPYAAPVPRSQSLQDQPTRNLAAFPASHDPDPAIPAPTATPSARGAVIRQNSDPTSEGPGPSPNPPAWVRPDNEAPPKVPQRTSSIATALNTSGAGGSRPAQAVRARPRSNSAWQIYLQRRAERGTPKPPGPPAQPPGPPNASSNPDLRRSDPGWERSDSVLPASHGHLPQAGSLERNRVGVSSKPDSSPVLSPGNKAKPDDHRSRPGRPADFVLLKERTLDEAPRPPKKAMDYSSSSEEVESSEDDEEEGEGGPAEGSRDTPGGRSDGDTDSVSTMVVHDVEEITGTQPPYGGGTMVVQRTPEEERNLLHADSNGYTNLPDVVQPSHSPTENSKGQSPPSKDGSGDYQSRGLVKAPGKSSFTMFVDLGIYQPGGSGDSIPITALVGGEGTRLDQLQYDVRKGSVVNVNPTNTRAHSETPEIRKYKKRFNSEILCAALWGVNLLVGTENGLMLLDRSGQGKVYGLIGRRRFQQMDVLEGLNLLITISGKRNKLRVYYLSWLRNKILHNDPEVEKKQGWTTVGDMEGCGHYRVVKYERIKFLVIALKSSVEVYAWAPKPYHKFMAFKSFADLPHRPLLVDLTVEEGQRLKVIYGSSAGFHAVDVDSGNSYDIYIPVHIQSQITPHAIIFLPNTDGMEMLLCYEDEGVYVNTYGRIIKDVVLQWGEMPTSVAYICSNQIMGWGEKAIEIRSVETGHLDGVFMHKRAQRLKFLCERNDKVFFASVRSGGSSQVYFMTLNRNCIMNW

| Structure (SMILES) | inhibition |
| --- | --- |
| CNC(=O)c1cncc(/C=C/c2ccccc2C)c1 | 8.44% |
| CC(C)c1ccc(-c2cc(-c3c[nH]nc3-c3ccccn3)ccn2)cc1 | 7.67% |
| Fc1cccc(COc2ccc(Nc3ncncc3C#Cc3ccccc3)cc2Cl)c1 | 7.69% |
| NS(=O)(=O)c1ccc(N/N=C2\C(=O)Nc3cccc(CCc4ccncc4)c32)cc1 | 4% |
| CCn1c(-c2nonc2N)nc2cncc(C(=O)NCCNC)c21 | 7.39% |
| CS(=O)(=O)CCNCc1ccc(-c2ccc3ncnc(Nc4ccc(OCc5cccc(C(F)(F)F)c5)cc4)c3c2)o1 | 5.26% |
| Cc1cc(O)cc(C)c1/C=C/c1cncc(C(=O)OC(C)(C)C)c1 | 6.01% |
| O=C(O[C@H]1CN[C@H](C#Cc2cc3ncnc(Nc4ccc(OCc5cccc(F)c5)c(Cl)c4)c3s2)C1)N1CCOCC1 | 6.37% |
| c1ccc(-c2n[nH]cc2-c2ccnc(-c3ccc(OCCn4ccnc4)cc3)c2)nc1 | 31.9% |
| c1cnn2ncc(-c3ccnc(NCCCN4CCOCC4)n3)c2c1 | 4.95% |
| O=C(O[C@H]1CN[C@H](C#Cc2cc3ncnc(Nc4ccc5c(ccn5Cc5cc(F)ccc5F)c4)c3s2)C1)N1CCOCC1 | 5.96% |
| O=C(O[C@H]1CN[C@H](C#Cc2cc3ncnc(Nc4ccc5c(cnn5Cc5ccccc5)c4)c3s2)C1)N1CCOCC1 | -0.37% |
| COc1ccc(Nc2ncc(-c3ccccc3)o2)cc1OC | 7.04% |
| CC1=C(C(=O)Nc2ccc3[nH]nc(C)c3c2)C(c2ccc(C(F)(F)F)cc2)CC(=O)N1 (configuration not stated) | 4.68% |
| Cn1c(-c2nonc2N)nc2cnccc21 | 5.83% |
| CCS(=O)(=O)c1ccc(OC)c(Nc2ncc(-c3cccc(F)c3)o2)c1 | 8.05% |

| Structure (SMILES) | inhibition |
| --- | --- |
| Cc1nnc(-c2cccc(-c3ccc(C(=O)NCC4CC4)cc3)c2)o1 | 7.95% |
| COc1cc2c(cc1Nc1nc(Nc3cccc(F)c3C(N)=O)c3cc[nH]c3n1)N(C(=O)CN1CCN(C(C)C)CC1)CC2 | 3.15% |
| COc1cc(N2CCN(C(C)C)CC2)ccc1Nc1nc(Nc2cccc(F)c2C(=O)O)c2cc[nH]c2n1 | 4.85% |
| NC(=O)c1ccc2c(-c3ccnc(NCCCO)n3)c(-c3ccc(F)cc3)nn2c1 | 10.1% |
| COc1ccccc1-c1cc(/C=C2\C(=O)Nc3ncc(Br)cc32)cc(Br)c1O | 5.71% |
| COC(=O)Nc1nc2ccc(Oc3ccc(NC(=O)Nc4cc(C(F)(F)F)ccc4F)cc3)cc2s1 | 2.27% |
| CN1CCC(C(=O)Nc2n[nH]c3nc(-c4ccc(O)cc4)c(Br)cc23)CC1 | 7.75% and 5.32% |
| CCOc1ccc2c(-c3ccnc(Nc4cc(OC)cc(C(F)(F)F)c4)n3)cnn2n1 | 2.19% |
| CC1=C(C(=O)Nc2ccc3[nH]ncc3c2)C(c2ccc(F)cc2)N=C(c2ccc(C(F)(F)F)nc2)N1 (configuration not stated) | 4.22% |
| Nc1ncnc2occ(-c3ccc(NC(=O)Nc4cc(C(F)(F)F)ccc4F)cc3)c12 | 6.26% and -2.13% |
| CCS(=O)(=O)c1ccc(OC)c(Nc2ncc(-c3cccc(C(C)=O)c3)o2)c1 | 3.09% |
| FC(F)(F)CNc1nccc(-c2cnn3ncccc23)n1 | 3.42% |
| CN(C)CCNC(=O)Nc1ccc(N(C)c2ccnc(Nc3ccc(CS(C)(=O)=O)cc3)n2)cc1 | 5.87% |
| Nc1nccc(-c2c(-c3ccc(F)cc3)ncn2C2CCNCC2)n1 | -0.88% and 2.53% |
| CN1CCC(n2cnc(-c3ccc(F)cc3)c2-c2ccnc(NCCO)n2)CC1 | 7.76% |
